In PubChem BioAssay AID834 (PCMD, 2007) one finds inhibition data, which are given here for 95 molecules.

Among all 85,000 compounds or so, about 120 (0.14%) were called active.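 Rule for the calls: active = inhibition above 20%; inactive = inhibition below 20%.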 Shown is part of a subset that was picked to be rich in actives.

One may read the inhibition as the drop in the measured response relative to a control, in per cent.

A short description of the experiment: clotrimazole potentiators killing Candida biofilms, primary screen, with clotrimazole, Alamar Blue (AID 834).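 Note: preformed 24 hr biofilms exposed to compound for 48 hr; 0% = biofilm without compound and 100% = blank killed by clotrimazole plus chlorhexidine.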 Particulars: C. albicans biofilm + clotrimazole, at 6 µM, stronger effect = higher value. Background: Resazurin is reduced to fluorescent resorufin, in cell work by metabolically active cells.
For `CC(C)C(=O)Nc1ccc2c(c1)oc1ccccc12`, the inhibition is 9.6% (inactive). Consider `CC(C)(CNC(=O)c1cc(=O)[nH]c2ccccc12)N1CCOCC1`, for which the inhibition was 6.02% (inactive). Under `Cc1ccc(-c2noc(CSc3nnc(-c4ccncc4)n3-c3ccc(F)cc3)n2)cc1` stands 5.84% (inactive); under `COc1ccc(C2=NOC3(CC(=O)N(c4ccc(Cl)cc4)C3=O)C2)c(OC)c1` (stereo not given), 8.25% (inactive). With `Cc1csc(OCC(=O)Nc2ccc(C)c(C)c2)n1` the figure was 4.83% (inactive); with `CCN1C(=O)/C(=C2/Sc3ccc(OC)cc3N2C)SC1=Nc1ccc(C)cc1`, -3.03% (inactive). Turning to `Cc1cccn2c(=O)c(/C=C(\C#N)S(=O)(=O)c3ccc(Cl)cc3)c(N3CCC(C(N)=O)CC3)nc12`, the inhibition is 45.2% (active).

For `CCOC(=O)/C(C#N)=C\c1c(C)cc(C)c(COC(C)=O)c1C`, the inhibition was 5.54% (inactive). As for `CCOc1cc(NC(=O)c2cnccn2)c(OCC)cc1NC(=O)c1ccc(C)cc1`, the inhibition was 10.1% (inactive). Turning to `CCN(CC)C(=O)CN(c1cccc(OC)c1)S(=O)(=O)c1ccc(C)cc1`, the inhibition was 3.27% (inactive). Under `CC(=O)NC1=NN(C(C)=O)C(C)(c2ccc(Cl)s2)S1` (stereo not given) stands 6.61% (inactive); under `CCOc1ccc2c(c1)C(c1ccc(C)cc1)=NNC(c1ccc(C)cc1)=N2`, -0.27% (inactive); under `C=CCn1c(-c2ccc3[nH]c(C)c(C)c3c2)n[nH]c1=S`, 0.31% (inactive).

As to `O=P(O)(CP(=O)(c1ccccc1)c1ccccc1)c1ccccc1O`, the inhibition is 7.77% (inactive). With `Brc1ccc(-c2nnc(-c3ccccc3)o2)o1` the figure was 6.11% (inactive). Turning to `CCOc1ccc(C(=O)NC(C(=O)NCc2ccccn2)C(C)C)cc1` (stereo not given), the inhibition was -4.48% (inactive). With `CCOC(=O)N1CCN(Cc2nc(N)nc(Nc3ccc(C)cc3)n2)CC1` the figure was 4.91% (inactive); with `COc1ccc(CNCCCO)cc1OC`, 5.75% (inactive); with `CC1CCCN(C(C(=O)Nc2ccc(C(C)C)cc2)c2ccc3c(c2)OCO3)C1` (stereo not given), 6.31% (inactive). Take `c1ccc(-n2nc3ccccc3n2)cc1`: the inhibition was 9.8% (inactive). Under `CCOc1ccc(S(=O)(=O)NCCSc2ccccc2)cc1` stands -7.35% (inactive); under `CCS(=O)(=O)NCCc1ccc(OC)c(OC)c1`, -1.71% (inactive). With `COc1ccccc1C(c1nnnn1C(C)(C)C)N1CCN(Cc2ccccc2)CC1` (stereo not given) the figure was -0.02% (inactive); with `CN(C)[C@@H]1C(=O)C(C(N)=O)=C(O)[C@@]2(O)C(=O)C3=C(O)c4c(O)ccc(Cl)c4[C@@H](O)[C@H]3C[C@@H]12`, 29.9% (active).

Take `O=C(Nc1cccc(NC(=O)c2ccco2)c1)c1cnccn1`: the inhibition was 4.07% (inactive). Under `CCN(c1ccccc1)S(=O)(=O)c1ccc(C(=O)Nc2nccs2)cc1` stands 2.15% (inactive); under `CCOCCn1c(C(C)C)nc2ccccc21`, 0.21% (inactive); under `CC(C)Nc1ncnc2c1nnn2Cc1ccccc1`, -1.71% (inactive). With `Cc1ccc(OC(=O)c2ccccc2C(=O)OCC(F)(F)C(F)F)cc1` the figure was -0.38% (inactive); with `Cc1ccccc1-c1nnc(SCC(=O)NCc2ccc3c(c2)OCO3)n1C`, 4.85% (inactive); with `Cc1ccc(CCN2CC(C(=O)O)CC2=O)cc1` (stereo not given), 2.77% (inactive). Under `O=C(NC(C(=O)NCCN1CCOCC1)C12CC3CC(CC(C3)C1)C2)C1CCCCC1` (stereo not given) stands -1.05% (inactive); under `COC(=O)c1sc(=S)n(-c2ccc(Cl)cc2)c1C`, 5.98% (inactive); under `CC(C)Oc1ccc(C(=O)NC(C)(C)CO)cc1`, 0.21% (inactive).

In the case of `COC(=O)c1sccc1-n1cccc1C(=O)C(=O)N1CCCCC1`, the inhibition was 6.37% (inactive).

With `S=c1[nH]nc(-c2ccc(Cl)cc2)n1CC1CCCO1` (stereo not given), the inhibition is 7.93% (inactive). With `C=CCNC(=O)c1cc2nc(C3CC3)cc(C(F)F)n2n1` the figure was 3.65% (inactive); with `Cc1cccc(NC(=O)C2CC(=O)OC23CCCC3)c1` (stereo not given), -0.65% (inactive); with `O=C(CCCn1c(SCC(=O)c2ccccc2)nc2ccccc2c1=O)NCC1CCCO1` (stereo not given), 0.02% (inactive). With `N#CC1=C(SCc2ccc(C#N)cc2)N=C(N)C(c2nc(-c3ccccc3)cs2)C12CCCCC2` (stereo not given) the figure was -2.54% (inactive). Under `COc1ccc(CCNc2ncnc3nc[nH]c23)cc1OC` stands 22.7% (active); under `CC1CCc2c(nc3ncnn3c2Nc2ccc(OC(F)(F)F)cc2)C1` (stereo not given), 2.5% (inactive). On to `Cc1ccc(S(=O)(=O)NCC(C)NS(C)(=O)=O)cc1` (stereo not given), for which the inhibition was 3.23% (inactive). With `Cc1ccc(CN(N=Nc2nonc2N)c2nonc2N)c(C)c1` the figure was 1.82% (inactive); with `Cc1nnc(SCC(=O)Nc2ncc3c(n2)CC(C)(C)CC3=O)s1`, 3.95% (inactive); with `CCCOc1cc(C)c(S(=O)(=O)n2nnc3ccccc32)cc1C`, 2.8% (inactive). Take `COCC(=O)Nc1ccc(Br)cc1`: the inhibition is 5.17% (inactive). Under `O=C(NCCSCc1ccccc1)c1ccc(Cl)c(S(=O)(=O)N2CCOCC2)c1` stands 9.31% (inactive). Turning to `COc1ccc(NC(=O)C2C3C=CC(C3)C2C(=O)NCc2ccccn2)c(OC)c1` (stereo not given), the inhibition is 3.96% (inactive). For `CCN1CCN(C(=O)C2(NC(=O)Nc3cccc(F)c3)CCCCC2)CC1`, the inhibition is -2.53% (inactive).

For `CCCc1cc(=O)[nH]c(SCC(=O)c2cc(C)n(CCC)c2C)n1`, the inhibition is 9.55% (inactive). For the molecule `O=S(=O)(NCCc1ccccc1)c1ccccc1`, the inhibition was 5.09% (inactive). Under `O=C(NC1CCCCC1)C1CC(=O)N(CCc2ccccc2)C1` (stereo not given) stands 5.26% (inactive). As for `COc1ccc(Br)cc1CN1CCN(C(=O)c2cccc(OC)c2OC)CC1`, the inhibition was -0.18% (inactive). With `COc1ccc(CN2CCCCC2C)cc1OC` (stereo not given) the figure was 0.38% (inactive); with `CCNc1nc(NC(C)C)nc(OCCOC(=O)c2ccccc2)n1`, 2.57% (inactive); with `COC(=O)[C@@H](NC(=O)Nc1cc(Cl)ccc1C)C(C)C`, 10.7% (inactive). Take `OC(c1ccccc1)c1nccn1Cc1ccccc1` (stereo not given): the inhibition is 6.12% (inactive).

Regarding `CCOC(=O)c1cnc(SCc2nc(N)nc(Nc3ccc(OC)cc3)n2)nc1N`, the inhibition was 1.79% (inactive). Under `CCOc1c(Br)cc(/C=C2\C(=O)N(CCC#N)N=C2C)cc1OC` stands -1.46% (inactive); under `Cc1cc(SCC(=O)c2ccccc2)nc(SCC(=O)c2ccccc2)n1`, 9.02% (inactive). With `COc1cc(C)c(C(C)C)cc1S(=O)(=O)n1ccnc1` the figure was 1.15% (inactive); with `C=C(Cl)COC(=O)C1C2C=CC(C2)C1C(=O)O` (stereo not given), 6.89% (inactive); with `Cn1c2c(c(=O)n(C)c1=O)C(c1cccc([N+](=O)[O-])c1)Nc1ccccc1O2` (stereo not given), 6.05% (inactive). Under `Cc1ccc(-n2c(CNc3ccc(F)cc3)nnc2SCC(=O)N2CCOCC2)cc1` stands 3.95% (inactive). Take `FC(F)(F)c1cc(-c2ccco2)nc(NCc2ccc(Cl)cc2)n1`: the inhibition was -7.36% (inactive). With `C=C(C)CNC(=S)/N=c1\scc(C)n1CC` the figure was 1.12% (inactive); with `O=C(CN1CCOCC1)Nc1ccccc1`, 2.89% (inactive); with `Cc1ccc(CNC(=O)COc2ccc(S(=O)(=O)NC(C)C)cc2)cc1`, 4.65% (inactive).

As to `CCCCOc1ccc(N(CC(=O)NCC2CCCO2)C(=O)CCC(=O)Nc2cc(C)ccn2)cc1` (stereo not given), the inhibition is 5.21% (inactive). Under `CC(C)CC(=O)Nc1cc(C(F)(F)F)ccc1N1CCOCC1` stands 1.97% (inactive); under `CCn1c(Cc2cccs2)nnc1SCC(=O)c1ccc(C)cc1`, 5.86% (inactive); under `CCc1cccc(C)c1N(C(=O)Cn1c(CO)nc2ccccc21)C(C)COC` (stereo not given), 2.34% (inactive). Under `O=C(Cc1ccccc1)Nc1c(C(=O)N2CCCCCC2)cnn1-c1ccccc1` stands -2.24% (inactive). With `CC(=O)Oc1ccc(NC(=O)CCC2CCCCC2)c(C(=O)O)c1` the figure was 4.27% (inactive); with `Cc1nnc(SCc2nc3ccccc3nc2C)s1`, 5.78% (inactive); with `Cc1ccc(C(c2nnnn2CS(=O)(=O)c2ccc(C)cc2)N2CCC(C(N)=O)CC2)cc1` (stereo not given), -1.5% (inactive).

As for `COc1ccc(Nc2cc(=O)oc3ccccc23)cc1`, the inhibition was 5.52% (inactive).

As to `CS(=O)(=O)Nc1ccc(C(=O)N2CCCC2)cc1`, the inhibition is 6.23% (inactive).

On to `COC(=O)Nc1ncc(CN2CCCCC2)s1`, for which the inhibition was -1.41% (inactive). Under `CCc1ccc(C2C(C#N)=C(N)Oc3n[nH]c(CC(=O)OC)c32)cc1` (stereo not given) stands 8.34% (inactive); under `COc1ccc(CN(Cc2ccco2)S(=O)(=O)c2ccc(S(=O)(=O)N3CCCC3)cc2)cc1`, 1.45% (inactive); under `CCn1c(CC(=O)Nc2ccc(C)cc2)nnc1SCC(=O)Nc1nc(C)cs1`, 5.16% (inactive). Under `CC(C)OC(=O)c1c(NC(=O)c2ccco2)sc2c1CCCC2` stands 4.89% (inactive).

With `O=C(NCCCn1ccnc1)Nc1ccc(Cl)cc1Cl`, the inhibition is 8.78% (inactive). Under `Cc1ccc(/C=N/NC(=O)C2=NNC(c3ccccc3)(c3ccccc3)C2)c(O)c1` stands 2.75% (inactive); under `Oc1ccc(-c2onc3ccc(Cl)cc23)cc1`, 3.22% (inactive); under `NC1=NC(=O)C2(COC(c3ccccc3Cl)OC2)S1` (stereo not given), 14.2% (inactive). With `COc1ccc(S(=O)(=O)NCc2ccc(C(=O)N(C)Cc3ccco3)cc2)cc1` the figure was 4.38% (inactive); with `COCCNC(=O)COc1ccccc1C`, 4.87% (inactive); with `CCn1c(SCC(=O)Nc2ccc(OC)c(OC)c2)nnc1-c1c[nH]c2ccccc12`, 2.3% (inactive). With `CCOc1ccc(NC(=O)N(CC(C)C)CC(C)C)cc1` the figure was -5.95% (inactive); with `CCn1c2ccccc2c2cc(NC(=S)N3CCOCC3)ccc21`, 5.56% (inactive). As to `CCN(CC)C(=O)CSc1nnc(C2CCCCC2)o1`, the inhibition was 2.47% (inactive). Take `COc1ccc(OC)c(-n2nnnc2SCC(=O)Nc2cc(C)ccc2OC)c1`: the inhibition was 4% (inactive).
